Source: PubChem BioAssay (National Center for Advancing Translational Sciences (NCATS))
Rows were chosen to be rich in hits. Some 2.7% of all compounds tested hit in one or more screens of this group.
GLP-1R agonist – GLP-1 receptor (human) agonism; P43220; HEK293 GLP-1R CRE-luciferase, luminescence, 4-6 h; cells express a hypersensitive GLP-1R form; Potency, µM (titrated, usually from 45.6 µM), inactives show at the highest dose activation, most hits filed as activators; hit rate 0.007% among 380,000; note: % of control where 0% means no effect
Target sequence (P43220 whole entry, looked up): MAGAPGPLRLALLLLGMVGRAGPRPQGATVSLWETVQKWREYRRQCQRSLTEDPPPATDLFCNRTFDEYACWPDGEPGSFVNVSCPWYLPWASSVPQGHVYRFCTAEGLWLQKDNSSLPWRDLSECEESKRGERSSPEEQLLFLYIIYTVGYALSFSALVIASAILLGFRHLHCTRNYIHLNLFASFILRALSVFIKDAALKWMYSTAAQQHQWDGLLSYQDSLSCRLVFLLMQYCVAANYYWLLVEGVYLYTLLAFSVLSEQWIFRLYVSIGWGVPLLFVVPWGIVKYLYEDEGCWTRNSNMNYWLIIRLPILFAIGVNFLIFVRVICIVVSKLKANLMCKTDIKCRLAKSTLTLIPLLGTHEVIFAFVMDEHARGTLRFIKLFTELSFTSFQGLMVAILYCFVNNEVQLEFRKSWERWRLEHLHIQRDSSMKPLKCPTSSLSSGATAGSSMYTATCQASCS
IDH1 R132H inh – human IDH1 R132H inhibition | IDH1-R132H enzyme, NADPH consumption, diaphorase/resazurin fluorescence | Potency, µM (top dose mostly 76.6 µM), for inactives: top-dose activity change, negative = inhibition, hits mostly inhibitors | hit rate 0.093% among 390,000 | AID 602179; note: % is set by controls: 0 for no effect and ±100 for the full control effect; nearly all actives have a fitted effect of over 65% in size
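IDH1-R132H (0.5 ug/mL) preincubated 30 min with compound, then NADPH (0.016 mM) and alpha-KG (2 mM) added; 80 min at RT, pH 7.5. Remaining NADPH coupled via diaphorase/resazurin to fluorescence (540/590 nm); concentration-response curves normalized to no-enzyme control.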
TrxR1 substrate – is turned over as a substrate by rat TrxR1; purified TrxR1 substrate turnover, NADPH consumption readout; hit rate 0.01% among 390,000; O89049; Potency, µM (highest dose often 114 µM), for inactives: at the highest dose activity change, negative = substrate turnover; note: % is set by controls: 0 for no effect and ±100 for the full control effect; nearly all actives have a fitted effect of over 50% in size
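Rat TrxR1, dispensed at 90 nM, was prereduced with 400 uM NADPH (final) for 5 min at ~22 deg C, then incubated with compound 15 min before 400 uM selenite. A first-read NADPH fluorescence drop versus no-compound background flagged substrates.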
TrxR1 inh – blocks rat thioredoxin reductase 1. recombinant rTrxR1, NADPH fluorescence consumption, selenite substrate. Potency, µM (top dose mostly 114 µM), without a hit: at the top dose activity change, negative = inhibition, hits mostly inhibitors. hit rate 1% among 390,000. O89049. AID 588453; note: % is set by controls: 0 for no effect and ±100 for the full control effect; nearly all actives have a fitted effect of over 65% in size
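Rat TrxR1 (90 nM in the dispensed reagent) was pre-reduced with 400 uM NADPH for 5 min at room temperature, then incubated with compound for 15 min. After 400 uM selenite was added, NADPH fluorescence (Ex 340/Em 450 nm) was followed for 8 min.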
HEK293 tox – cytotoxicity in counter-screen for GLP-1R inverse agonists. hit rate 0.13% among 410,000. Potency, µM (titrated, usually from 38.3 µM), inactives show at the highest dose activity change, negative = inhibition, most hits filed as inhibitors. HEK293 cAMP-luciferase reporter cells, luminescence, 24 h;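 note: loss of luciferase light is scored as toxicity; % is set by controls: 0 for no effect and ±100 for the full control effect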
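A 23 nL compound transfer followed 12 hours of cell culture at 37 deg C; exposure then lasted 24 hr. Luciferase assay detection reagent was dispensed and plates read for luminescence after a 12 min room-temperature wait.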
GLP-1R inv ag – inverse agonists of human GLP-1 receptor | HEK293 GLP-1R CRE-luciferase, luminescence, 24 h; GLP-1R form is constitutively active | Potency, µM (doses to about 38.3 µM), without a hit: top-dose activity change, negative = inhibition, actives largely listed as inhibitors | hit rate 1.6% among 410,000 | AID 624417; note: % is set by controls: 0 for no effect and ±100 for the full control effect; nearly all actives have a fitted effect of over 55% in size
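Readout was luciferase luminescence, measured 12 min after detection reagent at room temperature. Beforehand, GLP-1R reporter HEK293 cells had sat 12 h, then received compounds for 24 hr at 37 deg C.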
An asterisk follows results filed as active; [ ] = dose if it differs, or a comment. Calls come from the whole dose curve; as a rule, active = well fitted curve in the direction sought with a large enough effect; inconclusive = small, poorly fitted or top-dose-only effect, or another doubt; inactive = no such curve, though single readings can be large; an effect the other way counts as inactive or inconclusive. Potency is the fitted concentration of half-maximal effect.

How did CCOC(=O)c1ccc(NC(=S)N2CCN(C)CC2)cc1 do in these assays?
GLP-1R agonist: 2%; IDH1 R132H inh: -3%; TrxR1 substrate: -1%[57.1 µM]; TrxR1 inh: 9%[57.1 µM]; HEK293 tox: 13%; GLP-1R inv ag: -22%

What do the screens show for `COc1ccc2ccccc2c1CNCc1ccc(C)cc1`?
GLP-1R agonist: 21%; IDH1 R132H inh: 1%; TrxR1 substrate: 3%; TrxR1 inh: 4%; HEK293 tox: -25%; GLP-1R inv ag: 10µM*

What do the screens show for `CCOC(=O)N/N=C/c1cn(CCCOc2ccc(C)cc2)c2ccccc12`?
GLP-1R agonist: 9%; IDH1 R132H inh: 4%; TrxR1 substrate: -5%; TrxR1 inh: 5%; HEK293 tox: -1%; GLP-1R inv ag: inconclusive

Results for CN(C)Cc1cc(C(C)(C)c2ccccc2)ccc1O ?
GLP-1R agonist: -2%; IDH1 R132H inh: -2%; TrxR1 substrate: 0%; TrxR1 inh: 18%; HEK293 tox: -8%; GLP-1R inv ag: 10µM*

Results for CCOc1ccc(NC(=O)c2ccc3c(c2)CCN3S(=O)(=O)CC)cc1 ?
IDH1 R132H inh: 11%; TrxR1 substrate: -3%; TrxR1 inh: 17%; HEK293 tox: -4%; GLP-1R inv ag: -9%

What do the screens show for `CCCOc1ccc2c(c1)C(=NN=C(N)N)c1cc(OCCC)ccc1-2`?
GLP-1R agonist: 5%; IDH1 R132H inh: 6%; TrxR1 substrate: -5%[57.1 µM]; TrxR1 inh: 6%[57.1 µM]; HEK293 tox: inconclusive; GLP-1R inv ag: 1.8µM*

Results for CCOC(=O)/C(C)=N/Nc1nc(-c2ccc(NC(C)=O)cc2)cs1 ?
GLP-1R agonist: 8%; IDH1 R132H inh: 0%; TrxR1 substrate: -15%; TrxR1 inh: 56µM*; HEK293 tox: -19%; GLP-1R inv ag: 3%

What do the screens show for `Cc1nnnn1/C(=C\c1ccccc1)C(=O)OCC(=O)Nc1cccc(S(=O)(=O)N(C)C)c1`?
GLP-1R agonist: -6%; IDH1 R132H inh: -5%; TrxR1 substrate: -8%; TrxR1 inh: 13µM*; HEK293 tox: inconclusive; GLP-1R inv ag: inconclusive

How did COc1ccc(NC(=O)/C=C\C(=O)N(c2ccc(C(C)C)cc2)C(C(=O)NCc2ccco2)c2ccc(C)cc2)cc1 (configuration not stated) do in these assays?
IDH1 R132H inh: -23%; TrxR1 substrate: -9%[57.1 µM]; TrxR1 inh: -25%[57.1 µM]; HEK293 tox: -19%; GLP-1R inv ag: 10µM*

What do the screens show for `COc1ccc(CN(C)C(=O)CCl)cc1`?
GLP-1R agonist: 14%; IDH1 R132H inh: -4%; TrxR1 substrate: 5%[57.1 µM]; TrxR1 inh: inconclusive; HEK293 tox: -21%; GLP-1R inv ag: inconclusive

Results for Cc1ccc(C(=O)c2c(N)c(C(=O)Nc3ccccc3Cl)c3ccccn23)cc1 ?
TrxR1 substrate: 6%; TrxR1 inh: 10%; HEK293 tox: 11%; GLP-1R inv ag: 5%

How did O=C(NCc1cccs1)Nc1cc(Cl)ccc1Cl do in these assays?
GLP-1R agonist: 32%; IDH1 R132H inh: -5%; TrxR1 substrate: 6%[57.1 µM]; TrxR1 inh: 5%[57.1 µM]; HEK293 tox: 10µM*; GLP-1R inv ag: inconclusive

Results for CCCCCCC(=O)N(O)C1CC(=O)N(c2ccc(Cl)cc2)C1=O (configuration not stated) ?
GLP-1R agonist: 4%; IDH1 R132H inh: 3%; TrxR1 substrate: 9%[57.1 µM]; TrxR1 inh: 11µM*; HEK293 tox: 6%; GLP-1R inv ag: 14%

How did Cc1cc(O)c(C=O)c2c1C(=O)Oc1c(CO)c(O)c3c(c1O2)C(O)OC3=O (configuration not stated) do in these assays?
GLP-1R agonist: -5%; IDH1 R132H inh: -13%; TrxR1 substrate: -7%; TrxR1 inh: 50µM*; HEK293 tox: -19%; GLP-1R inv ag: -26%

How did Nc1nc(-c2ccc(NC(=O)c3ccco3)cc2)cs1 do in these assays?
GLP-1R agonist: 5%; IDH1 R132H inh: 0%; TrxR1 substrate: -3%[57.1 µM]; TrxR1 inh: -7%; HEK293 tox: -5%; GLP-1R inv ag: 7.9µM*

Results for CC(=O)c1c(C)[nH]c(C(=O)Nc2ccc(C)c(S(=O)(=O)Nc3ccc(C)cc3C)c2)c1C ?
GLP-1R agonist: -2%; IDH1 R132H inh: 0%; TrxR1 substrate: -9%; TrxR1 inh: 0%; HEK293 tox: inconclusive; GLP-1R inv ag: 2.5µM*

What do the screens show for `CC(=O)c1c(C)[nH]c(C(=O)Nc2nc(-c3ccc(Cl)cc3)cs2)c1C`?
GLP-1R agonist: -5%; IDH1 R132H inh: -1%; TrxR1 substrate: -2%; TrxR1 inh: 12%; HEK293 tox: -1%; GLP-1R inv ag: -5%

How did CCn1nc(C)c2c(-c3ccccc3)cc(=O)n(C(C)C(=O)Nc3cccc(F)c3)c21 (configuration not stated) do in these assays?
IDH1 R132H inh: 11%; TrxR1 substrate: 7%[57.1 µM]; TrxR1 inh: 33%[57.1 µM]; HEK293 tox: 0%; GLP-1R inv ag: 7.9µM*

Results for Cc1cccc(C(=O)Nc2cc(-c3ccccc3F)nn2-c2ccccc2)c1 ?
IDH1 R132H inh: -9%; TrxR1 substrate: -7%[57.1 µM]; TrxR1 inh: 4%[57.1 µM]; HEK293 tox: 0%; GLP-1R inv ag: 10µM*

What do the screens show for `COc1ccc(Cn2c(=O)c3oc4ccccc4c3n(Cc3ccccc3)c2=O)cc1`?
IDH1 R132H inh: 0%; TrxR1 substrate: 2%; TrxR1 inh: 17%; HEK293 tox: 2%; GLP-1R inv ag: 15%

Results for COCC(=O)OC1CCn2c1nc1c2C(=O)C(C)=C(NC(C)=O)C1=O (configuration not stated) ?
GLP-1R agonist: -13%; IDH1 R132H inh: 25%; TrxR1 substrate: -13%; TrxR1 inh: inconclusive; HEK293 tox: 11µM*; GLP-1R inv ag: 10µM*

What do the screens show for `O=C1C(c2ccccc2)CN1Cc1ccccc1` (configuration not stated)?
GLP-1R agonist: 17%; HEK293 tox: 1%; GLP-1R inv ag: -2%

Results for Nc1nc(NCc2ccc(Cl)cc2)c2[nH]cnc2n1 ?
TrxR1 substrate: 3%; TrxR1 inh: 24%

What do the screens show for `O=C(NC1CCCC1)C(c1ccccc1)N(C(=O)c1ccco1)C1CCCC1` (configuration not stated)?
GLP-1R agonist: 5%; IDH1 R132H inh: 1%; TrxR1 substrate: 9%[57.1 µM]; TrxR1 inh: -4%; HEK293 tox: inconclusive; GLP-1R inv ag: 13µM*

What do the screens show for `CCOc1ccccc1NC(=O)Cn1ccn(Cc2ccc(C)cc2)c(=O)c1=O`?
IDH1 R132H inh: -15%; TrxR1 substrate: -6%; TrxR1 inh: 5%; HEK293 tox: -1%; GLP-1R inv ag: -2%

Results for CC(C)Oc1ccccc1C1C=C(C(=O)O)Nc2ncnn21 (configuration not stated) ?
GLP-1R agonist: 2%; IDH1 R132H inh: 20%; TrxR1 substrate: -10%; TrxR1 inh: -5%; HEK293 tox: 3%; GLP-1R inv ag: 23%
